We go through seven molecules from PubChem BioAssay (NCATS).

SMILES strings stand for the structures. Where “and” joins values, the source holds several entries; their conditions need not be identical. Identical values can stand only once. Results filed as inconclusive are left out. Calls of active or inactive are those of the source. Unless noted, calls come from the whole dose curve; as a rule, active = well fitted curve in the direction sought with a large enough effect; inconclusive = small, poorly fitted or top-dose-only effect, or another doubt; inactive = no such curve, though single readings can be large; an effect the other way counts as inactive or inconclusive.

Test [1] in a line: Cell Viability - SK-N-SH (AID 435; calls by dose curve;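 note: potency is the fitted concentration of half-maximal effect; compound exposure lasted 40 h at 37 °C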). The settings on record: SK-N-SH neuroblastoma cell viability qHTS. An outline of the steps:
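SK-N-SH human neuroblastoma cells (1500/well) were exposed to compounds in complete medium for 40 h at 37 °C, and intracellular ATP was then measured by CellTiter-Glo luminescence. AC50 was taken from Hill fits, normalized to DMSO and 100 uM tamoxifen.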

Test [2] is described as follows: Cell Viability - N2a (AID 540).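 For activity change, negative = cytotoxicity: plate controls were DMSO alone for no effect and tamoxifen control for full effect.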 Note: nearly all actives have a fitted effect of over 45% in size. Note: potency is the fitted concentration of half-maximal effect. The settings on record: N2a mouse neuroblastoma cell viability; activity change, negative = cytotoxicity: at 92.2 µM (top of the series). In a few lines:
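In this qHTS cytotoxicity screen, ATP-dependent luciferase luminescence reports viable N2a cells after a 40 hr compound exposure in complete culture medium. Potencies are AC50 values from standard Hill equation fits.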

A short description of test [3]: Cell Viability - NIH 3T3 (AID 541).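 Note: plate controls were DMSO alone for no effect and tamoxifen positive control for full effect; nearly all actives have a fitted effect of over 25% in size.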 The settings on record: NIH 3T3 cell viability, qHTS; activity change, negative = cytotoxicity: at 92.2 µM (top of the series). In a few lines: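 In this cytotoxicity screen, acute toxicity is scored as an ATP drop measured by CellTiter-Glo in NIH 3T3 fibroblasts following a 40 hr, 37 °C incubation with compound.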
In general terms: In qHTS, concentration-response curves come from the screen itself.

The nature of test [4]: Cell Viability - HUV-EC-C (AID 542). Note: % is set by controls: 0 for no effect and ±100 for the full control effect; nearly all actives have a fitted effect of over 35% in size. The settings on record: HUV-EC-C endothelial cell viability, qHTS; series mostly up to 92.2 µM. In a few lines: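 Concentration-dependent ATP loss in HUV-EC-C cells is the measure. Exposure lasts 40 hr at 37 °C; luminescence follows CellTiter-Glo addition, and Hill fits give AC50.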
The nature of test [5]: Cell Viability - SH-SY5Y (AID 544).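 Note: 0% = DMSO alone and -100% = 100 µM tamoxifen; nearly all actives have a fitted effect of over 55% in size.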 The settings on record: SH-SY5Y neuroblastoma cell viability; series mostly up to 92.2 µM. An outline of the steps: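 Quantitative HTS in SH-SY5Y neuroblastoma cells, 40 hr treatment at 37 °C, ATP content by luciferase luminescence; AC50 from Hill fits.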
The nature of test [6]: Cell Viability - Renal Proximal Tubule (AID 545).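 Note: 0% = DMSO only and -100% = 100 µM tamoxifen; nearly all actives have a fitted effect of over 40% in size.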 The settings on record: renal proximal tubule cells viability, primary cells of rat origin; at 91.7 µM (top of the series). An outline of the steps: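 Primary rat renal proximal tubule cells (1000/well) were treated with compounds for 40 hr at 37 °C in complete medium. Intracellular ATP was measured by CellTiter-Glo luminescence, and AC50 values came from Hill-equation fits of concentration-response data.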

Test [7] is described as follows: Cell Viability - Mesenchymal (AID 546).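 Note: cells exposed to compound for 40 hours before reading; 0% = DMSO only and -100% = 100 µM tamoxifen.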 The settings on record: mesenchymal cells viability, qHTS; activity change, negative = cytotoxicity: at 91.7 µM (top of the series). An outline of the steps: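 In this qHTS cytotoxicity format, glomerulus-derived human mesenchymal kidney cells received compound for 40 hr, then luciferase-based ATP quantitation. Concentration-response data were fitted with the Hill equation.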

Test [8] in a line: qHTS Assay for Identification of Small Molecule Inducers of Hypoxia Response (AID 2120; active = well fitted curve in the direction sought with a large enough effect in the signal ratio, with a control signal flat, not every such curve was filed as active; the % refers to the signal ratio; note: 0% is about no effect). The settings on record: hypoxia response reporter cells, beta-lactamase ratio readout; series mostly up to 104 µM. An outline of the steps: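 HRE-bla ME-180, 2500 cells/well, 0.5% dialyzed FBS medium; cpd titration, 17 h 37 degrees C; CCF4 2.5 h RT; Ex 405, Em 460/530 ratio -> %Activity, AC50.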

The nature of test [9]: qHTS assay for small molecule agonists of retinoid X receptor alpha signaling (AID 588544; calls by dose curve). The settings on record: HEK293T RXRa-UAS-bla, beta-lactamase reporter, 18 h; 530 nm emission.
Test [10] deals with Retinoic acid receptor RXR-alpha (Homo sapiens) (UniProt P19793). Described as above. The settings on record: HEK293T RXRa-UAS-bla, beta-lactamase reporter, 18 h; series mostly up to 76.7 µM.
Test [11] can be described thus: qHTS assay for small molecule antagonists of retinoid X receptor alpha signaling (AID 588546; active = well fitted inhibition curve with a large enough effect in the signal ratio, with a control signal flat, not every such curve was filed as active; the % refers to the signal ratio;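 note: cells stimulated with 9-cis-retinoic acid as agonist; % is set by controls: 0 for no effect and ±100 for the full control effect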). The settings on record: HEK293T RXRa-UAS-bla, beta-lactamase ratio, antagonist mode; measured here: W530 green channel, cytotoxicity proxy. In a few lines:
(§1)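 Beta-lactamase reporter inhibition, read as CCF4 fluorescence ratio (ex 405, em 460/530 nm) after 2 h at RT. HEK293T UAS-bla cells, 2500/well, were stimulated with 9-cis-RA at 500 or 100 nM final alongside test compound for 18 h at 37 C.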

In test [12] the target is Retinoic acid receptor RXR-alpha (Homo sapiens) (UniProt P19793). The description is as above. The settings on record: HEK293T RXRa-UAS-bla, beta-lactamase ratio, antagonist mode. In a few lines: as §1
In test [13] the target is Peroxisome proliferator-activated receptor alpha (Homo sapiens) (UniProt Q07869). Put plainly: qHTS assay for small molecule agonists of the peroxisome proliferator-activated receptor alpha (PPARalpha) signaling pathway (AID 651778). Note: % of control where 0% means no effect. The settings on record: PathHunter PPARalpha complementation, chemiluminescence, 6 h; max response: stronger effect = higher value. An outline of the steps: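 Cells plated at 2,000/well and held overnight at 37 C, 5% CO2, then compound added by pin tool for 6 hr; after PathHunter detection reagent and 60 min at room temperature, chemiluminescence from enzyme complementation was read.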

Test [14] in a line: qHTS assay for small molecule agonists of the antioxidant response element (ARE) signaling pathway measured by Nrf2-dependant transcriptional activity - cell viability counter screen (AID 720653; active = well fitted curve in the direction sought with a large enough effect in the repeat runs; an effect the other way counts as inactive or inconclusive; note: % is set by controls: 0 for no effect and ±100 for the full control effect). The settings on record: ARE-bla HepG2 viability, CellTiter-Glo ATP luminescence, 16 h; max response: stronger effect = lower value. An outline of the steps: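 ARE-bla HepG2 cells (2,000/well) rested 5 hrs at 37C/5% CO2, then exposed to compounds in DMSO for 16 hrs. Viability was read in the same wells as intracellular ATP by luminescence, 30 min at room temperature after reagent addition.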

Test [15] in a line: qHTS assay for cell viability of HEK293 cells (AID 743288). For max response: % is set by controls: 0 for no effect and ±100 for the full control effect. Note: nearly all actives have a fitted effect of over 50% in size. Note: potency is the fitted concentration of half-maximal effect. The settings on record: ATP luminescence (CellTiter-Glo), 18 h; max response: stronger effect = lower value. An outline of the steps: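 After 18 h compound exposure at 37 C, parental HEK293 cells (2,000/well) are lysed with CellTiter-Glo and luminescence is read following 30 min at room temperature.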
Test [16] can be described thus: qHTS assay for cell viability of the p53RE-bla HCT-116 cell line (AID 743292). Note: % is set by controls: 0 for no effect and ±100 for the full control effect; nearly all actives have a fitted effect of over 55% in size. The settings on record: p53RE-bla HCT-116 viability, ATP luminescence, 16 h; series mostly up to 95 µM. In a few lines:
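After plating at 4,000 cells per well and a 5 h rest at 37 C, HCT-116 cells carrying p53RE-bla received test chemicals in DMSO. Sixteen hours later at 37 C, CellTiter-Glo was added and luminescence recorded following 30 min at room temperature.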

The target of test [17] is Phospholipid hydroperoxide glutathione peroxidase GPX4 (Homo sapiens) (UniProt P36969). Briefly: Primary qHTS Assay for Inhibitors of Recombinant Selenoprotein Glutathione Peroxidase 4 (GPX4) (AID 1845192). For activity change, negative = inhibition: % is set by controls: 0 for no effect and ±100 for the full control effect. Note: nearly all actives have a fitted effect of over 65% in size. Note: potency is the fitted concentration of half-maximal effect. The settings on record: recombinant GPX4, GR-coupled NADPH fluorescence, 15 min; series mostly up to 50 µM. In a few lines:
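qHTS, GR-coupled: GPX4 200 nM + cpd 30 min RT → GSH 1 mM, NADPH 0.5 mM, GR 100 nM → CHP 0.5 mM start; fluor 340/450 at t0 and t15 min; no-enzyme wells as control.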

Test [18] in a line: qHTS assay for small molecule agonists of the antioxidant response element (ARE) signaling pathway measured by Nrf2-dependant transcriptional activity (AID 720636; active = well fitted curve in the direction sought with a large enough effect in the repeat runs; an effect the other way counts as inactive or inconclusive; note: potency is the fitted concentration of half-maximal effect). The settings on record: ARE-luc HepG2, Nrf2 luciferase reporter, 16 h; series mostly up to 92.4 µM. In a few lines:
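ONE-Glo luminescence, read 30 min after reagent addition at room temperature, reflected ARE reporter activity in HepG2 cells that had been incubated with compound for 16 hr at 37 C in 1% dialyzed FBS.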

Sequence of Phospholipid hydroperoxide glutathione peroxidase GPX4 (Homo sapiens) (P36969 whole entry, looked up): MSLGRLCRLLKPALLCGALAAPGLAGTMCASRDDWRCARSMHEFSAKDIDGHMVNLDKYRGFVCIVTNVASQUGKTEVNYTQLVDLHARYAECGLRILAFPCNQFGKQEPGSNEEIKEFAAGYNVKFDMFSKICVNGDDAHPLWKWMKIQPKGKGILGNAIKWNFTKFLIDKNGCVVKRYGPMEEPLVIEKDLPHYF
Sequence of Retinoic acid receptor RXR-alpha (Homo sapiens) (P19793 whole entry, looked up): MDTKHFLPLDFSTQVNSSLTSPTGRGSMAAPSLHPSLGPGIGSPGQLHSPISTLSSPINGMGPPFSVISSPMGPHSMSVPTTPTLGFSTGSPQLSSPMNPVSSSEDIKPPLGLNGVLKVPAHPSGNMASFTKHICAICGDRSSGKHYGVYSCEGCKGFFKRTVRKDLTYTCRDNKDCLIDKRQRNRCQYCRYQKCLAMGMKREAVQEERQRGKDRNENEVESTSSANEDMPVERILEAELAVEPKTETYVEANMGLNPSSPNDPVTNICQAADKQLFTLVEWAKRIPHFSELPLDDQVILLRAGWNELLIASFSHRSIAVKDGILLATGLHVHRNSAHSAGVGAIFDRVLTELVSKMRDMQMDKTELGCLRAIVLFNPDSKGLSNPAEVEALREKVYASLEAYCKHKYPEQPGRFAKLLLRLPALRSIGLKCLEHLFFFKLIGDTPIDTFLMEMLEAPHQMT
Sequence of Peroxisome proliferator-activated receptor alpha (Homo sapiens) (Q07869 whole entry, looked up): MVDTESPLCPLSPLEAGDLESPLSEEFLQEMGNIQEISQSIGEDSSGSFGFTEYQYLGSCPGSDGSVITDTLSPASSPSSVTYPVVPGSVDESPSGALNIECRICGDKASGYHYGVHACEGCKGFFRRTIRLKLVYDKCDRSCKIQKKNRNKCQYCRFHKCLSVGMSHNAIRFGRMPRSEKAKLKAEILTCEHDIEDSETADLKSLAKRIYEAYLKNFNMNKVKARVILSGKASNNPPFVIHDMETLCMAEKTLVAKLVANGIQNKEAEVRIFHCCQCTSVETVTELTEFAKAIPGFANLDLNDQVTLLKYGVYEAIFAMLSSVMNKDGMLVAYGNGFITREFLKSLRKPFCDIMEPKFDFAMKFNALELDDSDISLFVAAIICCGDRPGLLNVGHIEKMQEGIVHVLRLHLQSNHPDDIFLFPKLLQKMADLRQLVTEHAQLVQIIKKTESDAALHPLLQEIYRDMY

`c1ccc2c(c1)c1cccc3ccc4cccc2c4c31`: in test [1], the Potency is > 92 µM (inactive). The activity change, negative = cytotoxicity in test [2] is 3.28% (inactive); in test [6], -12.3% (inactive); in [7], 2.17% (inactive). For the same molecule, the Potency entry in test [3], in [5] and in test [16] was “inactive” throughout. The call in test [4], in test [8] and in test [10] was inactive. For the same molecule, the max response in test [9] was -17% and -12.4%; in [11], -0.47% and 10%; in [12], -6.5% (inactive) and -1.07% (inactive); in test [13] it was -2.3% (inactive) and -3.04% (inactive); in [14], -0.0817% (inactive) and -5.96% (inactive); in test [15], 0.963% (inactive) and -16.2% (inactive).

For the molecule `CC(C)OC(=O)CCC/C=C\C[C@@H]1[C@@H](CC[C@@H](O)CCc2ccccc2)[C@H](O)C[C@@H]1O`, the activity change, negative = inhibition in [17] is 4.91% [at 9.73 µM] (inactive).

For the molecule `CCCCC(CC)COC(=O)c1ccc(Nc2nc(Nc3ccc(C(=O)OCC(CC)CCCC)cc3)nc(Nc3ccc(C(=O)OCC(CC)CCCC)cc3)n2)cc1` (centres undefined), the Potency entry in [17] is “inactive”.

Take `COC(=O)c1ccc(C)cc1`: the Potency in test [1] was > 92 µM (inactive). The activity change, negative = cytotoxicity in [2] is -14.4% (inactive); in [6], -5.83% (inactive); in test [7], -2.78% (inactive). Besides, the Potency result in test [3], in test [5], in test [18] and in test [16] was “inactive” in each case. Besides, the molecule was classed as inactive in test [4], in test [8] and in test [10]. Moreover, the max response was 8.76% and -8.45% in [9]; -12.4% and -3.35% in test [11]; 25.4% (inactive) and -1.75% (inactive) in test [12]; 0.456% (inactive) and 0.65% (inactive) in test [13]; 2.73% (inactive) and -0.323% (inactive) in [14]; 4.41% (inactive) and -4.05% (inactive) in [15].

`O=C1c2ccccc2C(=O)C1c1ccc2ccccc2n1`: the Potency in test [1] is 34 µM (active); in test [2], 31.6 µM (active); in test [18], 1.54 µM (active) and 1.33 µM (active); in test [15], 39.8 µM (active). For the same molecule, the activity change, negative = cytotoxicity in test [3] is -106% (active); in test [6] it was -13.3% (inactive); in test [7], -33.6% (inactive). Also, the result in [4], in test [8] and in [10] was inactive. Further, the Potency result in [5] and in test [16] was “inactive” throughout. The max response in test [9] was 16.7%; in test [11], -3.83%; in test [12], -20% (inactive); in test [13], 1.24% (inactive) and 1.1% (inactive).

Consider `CC1=CC(C)(C)Nc2ccccc21`, for which, in test [1], the Potency was > 92 µM (inactive). The activity change, negative = cytotoxicity in test [2] is -24% (inactive) and 1.94% (inactive); in test [6], -6.6% (inactive) and -0.974% (inactive); in test [7], 16.2% (inactive) and 9.84% (inactive). In addition, the Potency entry in [3], in test [5], in [18] and in [16] was “inactive” each time. Besides, the molecule was classed as inactive in [4], in [8] and in [10]. The max response was -19.9% and -2.04% in test [9]; -11.3% and -9.31% in test [11]; 7.64% (inactive) and -0.906% (inactive) in test [12]; 2.08% (inactive) and -3.28% (inactive) in [13]; 0.655% (inactive) and 4.88% (inactive) in test [14]; -4.28% (inactive) and -1.89% (inactive) in test [15].

In the case of `C=C1CC[C@H](O)C/C1=C\C=C1/CCC[C@]2(C)[C@@H]([C@H](C)CC[C@H](O)C(C)(C)O)CC[C@@H]12`, the Potency in [17] is 14.1 µM (active).
